These results are taken from US20240200044, “EVOLUTION OF TALENS” (President and Fellows of Harvard College, published 2024).

The target of this test is CBX8-directed TALE-omega K59E (synthetic construct, UniProt Q56830 SEQ:41-724, K59E). The experiment in a line: one_hybrid; versus canonical CBX8 TALE. To be noted: tags: N-terminal FLAG-NLS, C-terminal RNAP omega; dsDNA, one strand shown.

Turning to TTCAGGAGGGCTTCGGC, the binding signal turned out to be 2 fold decrease.
